Data reported in PubChem BioAssay (Tox21).
Records with an inconclusive call do not appear. The source made the active and inactive calls. Unless noted, calls come from the whole dose curve.

Tests used:
[1] = Nuclear factor erythroid 2-related factor 2/antioxidant responsive element (Nrf2/ARE) small molecule agonists: qHTS cell viability counter screen in human keratinocytes (AID 1919968; active = well fitted curve in the direction sought with a large enough effect in the repeat runs; an effect the other way counts as inactive or inconclusive; note: nearly all actives have a fitted effect of over 55% in size)
How it was run: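 Stably transfected HaCaT (KeratinoSens), 1,500/well. Test agents in DMSO were applied for 23 h, 37 C/5% CO2. CellTiter-Fluor was incubated 1 h before the fluorescence read.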

[2] = Nuclear factor erythroid 2-related factor 2/antioxidant responsive element (Nrf2/ARE) small molecule agonists: luciferase reporter gene qHTS assay in human keratinocytes (AID 1919969); note: nearly all actives have a fitted effect of over 35% in size
[3] = molecular target: Gonadotropin-releasing hormone receptor (Homo sapiens) (UniProt P30968); assay: Human gonadotropin-releasing hormone receptor (GnRHR) small molecule agonists, calcium flux assay in GnRHR-HEK293 cells (AID 1920063); note: nearly all actives have a fitted effect of over 35% in size
Gonadotropin-releasing hormone receptor (Homo sapiens), sequence (P30968 whole entry, looked up): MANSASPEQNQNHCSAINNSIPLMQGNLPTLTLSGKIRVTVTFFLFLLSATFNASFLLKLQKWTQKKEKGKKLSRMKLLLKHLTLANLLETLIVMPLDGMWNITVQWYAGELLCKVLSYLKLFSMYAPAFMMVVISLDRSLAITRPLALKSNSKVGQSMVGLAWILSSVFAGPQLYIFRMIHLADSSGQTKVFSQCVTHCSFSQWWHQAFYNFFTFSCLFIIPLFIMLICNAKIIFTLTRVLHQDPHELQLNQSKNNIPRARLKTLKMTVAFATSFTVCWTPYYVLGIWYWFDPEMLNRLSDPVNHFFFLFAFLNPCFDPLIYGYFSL
How it was run: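 Stable human GnRHR HEK293 line. 18 h plating, then calcium dye for 1 h at 37 C. Agonist-mode compound addition from DMSO stocks; fluorescence monitored 3 min.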

[4] = molecular target: KiSS-1 receptor (Homo sapiens) (UniProt Q969F8); assay: Human kisspeptin (KISS1R) small molecule agonists, calcium flux assay in KISS1R-HEK293 cells (AID 1920064; active = well fitted curve in the direction sought with a large enough effect in the repeat runs; an effect the other way counts as inactive or inconclusive)
KiSS-1 receptor (Homo sapiens), sequence (Q969F8 whole entry, looked up): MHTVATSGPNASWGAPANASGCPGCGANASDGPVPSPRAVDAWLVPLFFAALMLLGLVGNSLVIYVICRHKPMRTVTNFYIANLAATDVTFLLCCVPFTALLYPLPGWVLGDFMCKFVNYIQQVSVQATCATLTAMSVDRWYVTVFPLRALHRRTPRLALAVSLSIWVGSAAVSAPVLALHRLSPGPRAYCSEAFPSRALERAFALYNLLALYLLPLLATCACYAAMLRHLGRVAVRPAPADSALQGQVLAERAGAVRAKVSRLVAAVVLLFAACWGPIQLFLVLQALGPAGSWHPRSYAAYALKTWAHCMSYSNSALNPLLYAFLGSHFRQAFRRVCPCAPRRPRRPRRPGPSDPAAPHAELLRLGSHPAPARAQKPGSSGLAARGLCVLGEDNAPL
How it was run: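 After overnight (18 h) culture at 37 C/5% CO2, human KISS1R-HEK293 cells received calcium dye for 1 h, then test compound; emission at 540 nm (excitation 480 nm) was tracked for 3 min.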

[5] = G protein-coupled receptor (GPCR) small molecule agonists, calcium flux assay: HEK293 wild type cell line counter screen (AID 1920065)
How it was run: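 Following 18 h incubation at 37 C/5% CO2, plates got calcium dye for 1 h; compounds, ATP or DMSO were then pinned in and fluorescence followed kinetically (480/540 nm).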

[6] = p53 small molecule agonists, cell-based qHTS assay with rat liver microsomes (AID 1963578)
How it was run: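 Quantitative HTS of the Tox21 10K library: p53RE-bla cells, rat liver microsomes plus NADPH at 0.5 mg/mL final each, 16 h at 37 C, beta-lactamase fluorescence detection.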

[7] = p53 small molecule agonists, cell-based qHTS assay with human liver microsomes: qHTS cell viability counter screen (AID 1963579); note: nearly all actives have a fitted effect of over 45% in size
How it was run: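 Viability of p53RE-bla cells is measured as CellTiter-Glo luminescence following a 16 h, 37 C incubation with compound, liver microsomes from human donors and NADPH.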

[8] = p53 small molecule agonists, cell-based qHTS assay with rat liver microsomes: qHTS cell viability counter screen (AID 1963580); note: nearly all actives have a fitted effect of over 45% in size
How it was run: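 After the beta-lactamase ratio was read, CellTiter-Glo was added to the same wells and luminescence measured at 30 min; cells had been treated 16 h at 37 C with compounds, rat liver microsomes and NADPH (0.5 mg/mL final each).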

[9] = p53 small molecule agonists, cell-based qHTS assay: qHTS cell viability counter screen (AID 1963581); note: nearly all actives have a fitted effect of over 45% in size
How it was run: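 qHTS counter screen: 16 h compound exposure at 37 C of p53RE-bla HCT-116 cells (4,000 per well, seeded 5 h prior), cell viability by ATP luminescence.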

[10] = molecular target: 5-hydroxytryptamine receptor 2A (Homo sapiens) (UniProt P28223); assay: 5-hydroxytryptamine receptor 2A (HTR2A) small molecule agonists, cell-based qHTS assay (AID 1963587); note: nearly all actives have a fitted effect of over 30% in size
5-hydroxytryptamine receptor 2A (Homo sapiens), sequence (P28223 whole entry, looked up): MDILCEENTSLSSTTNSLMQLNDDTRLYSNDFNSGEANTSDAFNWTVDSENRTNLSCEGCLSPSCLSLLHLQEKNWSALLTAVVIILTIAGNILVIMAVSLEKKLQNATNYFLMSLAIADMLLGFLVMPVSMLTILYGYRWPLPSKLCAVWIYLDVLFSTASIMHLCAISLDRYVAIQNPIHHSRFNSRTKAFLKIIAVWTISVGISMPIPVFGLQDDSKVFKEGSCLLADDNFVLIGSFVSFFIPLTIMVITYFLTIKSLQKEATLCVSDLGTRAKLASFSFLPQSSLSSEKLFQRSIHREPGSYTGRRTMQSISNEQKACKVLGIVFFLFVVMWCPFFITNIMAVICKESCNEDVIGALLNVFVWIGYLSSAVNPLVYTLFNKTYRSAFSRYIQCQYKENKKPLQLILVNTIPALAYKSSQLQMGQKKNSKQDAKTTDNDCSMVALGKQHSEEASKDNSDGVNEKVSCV
How it was run: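 CHO cells stably expressing human HTR2A, plated 18 h, loaded with calcium dye 1 h at 37 C. Agonist mode: compounds added and intracellular calcium fluorescence recorded kinetically for 2 min at 1 sec intervals.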

[11] = molecular target: Muscarinic acetylcholine receptor M1 (Homo sapiens) (UniProt P11229); assay: Cholinergic receptor muscarinic 1 (CHRM1) small molecule antagonists, cell-based qHTS assay (AID 1963588); note: nearly all actives have a fitted effect of over 40% in size
Muscarinic acetylcholine receptor M1 (Homo sapiens), sequence (P11229 whole entry, looked up): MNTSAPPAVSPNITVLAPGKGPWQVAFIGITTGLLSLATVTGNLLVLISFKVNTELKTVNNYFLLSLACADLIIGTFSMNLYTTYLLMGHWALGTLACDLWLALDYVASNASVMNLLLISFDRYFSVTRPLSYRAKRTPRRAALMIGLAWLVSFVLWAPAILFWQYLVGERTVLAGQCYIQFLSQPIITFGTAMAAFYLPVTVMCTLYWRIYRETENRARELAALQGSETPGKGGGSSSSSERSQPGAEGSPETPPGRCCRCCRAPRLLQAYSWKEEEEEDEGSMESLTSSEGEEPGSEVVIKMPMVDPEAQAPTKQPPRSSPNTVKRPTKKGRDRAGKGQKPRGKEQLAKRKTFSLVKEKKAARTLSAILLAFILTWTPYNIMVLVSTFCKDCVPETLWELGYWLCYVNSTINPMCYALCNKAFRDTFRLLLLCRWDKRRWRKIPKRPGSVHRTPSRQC
How it was run: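 Compounds were tested at 15 concentrations in three independent runs. Dye-loaded CHRM1-CHO cells were exposed 5 min at room temperature before stimulation by acetylcholine added at 50nM. Intracellular calcium was read kinetically on FDSS for 3 min.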

[12] = molecular target: Muscarinic acetylcholine receptor M1 (Homo sapiens) (UniProt P11229); assay: Cholinergic receptor muscarinic 1 (CHRM1) small molecule agonists, cell-based qHTS assay (AID 1963589); note: nearly all actives have a fitted effect of over 35% in size
How it was run: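 Kinetic fluorescence (1 s intervals) of calcium-sensitive dye in human M1 CHO cells after compound addition; cells pre-incubated 18 h at 37 C/5% CO2 and dye-loaded 1 h.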

[13] = cAMP Responsive Elements (CRE) small molecule agonists, cell-based qHTS assay (AID 1963590)
How it was run: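 Test agents in DMSO were incubated 3 h at 37 C/5% CO2 with CRE-bla HEK 293T cells seeded 18 h earlier; LiveBLAzer B/G FRET substrate was added and read after 2 h at room temperature.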

[14] = cAMP Responsive Elements (CRE) small molecule antagonists, cell-based qHTS assay (AID 1963591; active = well fitted inhibition curve with a large enough effect in the signal ratio in the repeat runs, not every such curve was filed as active; the % refers to the signal ratio)
How it was run: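 Reporter line CRE-bla HEK 293T in dialyzed-FBS DMEM; cells preincubated 18 h, treated 3 h with compound plus NKH477 (0.25 uM final); LiveBLAzer FRET, 2 h RT.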

[15] = molecular target: Beta-2 adrenergic receptor (Homo sapiens) (UniProt P07550); assay: Adrenergic beta2 receptor (ADRB2) small molecule antagonists, cell-based qHTS assay (AID 1963592); note: series mostly up to about 92 µM; nearly all actives have a fitted effect of over 50% in size
Beta-2 adrenergic receptor (Homo sapiens), sequence (P07550 whole entry, looked up): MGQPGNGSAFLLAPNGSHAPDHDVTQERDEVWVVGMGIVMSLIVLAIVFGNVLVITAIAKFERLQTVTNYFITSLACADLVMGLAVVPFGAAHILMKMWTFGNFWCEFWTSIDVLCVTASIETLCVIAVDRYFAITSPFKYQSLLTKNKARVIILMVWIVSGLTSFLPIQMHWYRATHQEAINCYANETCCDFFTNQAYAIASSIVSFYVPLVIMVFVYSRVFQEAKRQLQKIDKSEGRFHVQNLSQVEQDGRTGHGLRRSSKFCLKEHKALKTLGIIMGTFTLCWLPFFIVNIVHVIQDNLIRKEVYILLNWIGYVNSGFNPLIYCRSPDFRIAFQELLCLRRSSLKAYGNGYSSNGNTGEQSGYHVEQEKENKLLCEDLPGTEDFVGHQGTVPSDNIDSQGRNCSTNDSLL
How it was run: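 Assay format: CHO-ADRB2 cells, 18-20hr seeding at 37C/5% CO2, then compound plus 1nM isoproterenol agonist mix for 0.5hr RT. Homogeneous time-resolved fluorescence cAMP detection after 1hr, expressed as 665/615 nm ratio.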

[16] = molecular target: D(2) dopamine receptor (Homo sapiens) (UniProt P14416); assay: Dopamine D2 receptor (DRD2) small molecule agonists, cell-based qHTS assay (AID 1963594); note: nearly all actives have a fitted effect of over 35% in size
D(2) dopamine receptor (Homo sapiens), sequence (P14416 whole entry, looked up): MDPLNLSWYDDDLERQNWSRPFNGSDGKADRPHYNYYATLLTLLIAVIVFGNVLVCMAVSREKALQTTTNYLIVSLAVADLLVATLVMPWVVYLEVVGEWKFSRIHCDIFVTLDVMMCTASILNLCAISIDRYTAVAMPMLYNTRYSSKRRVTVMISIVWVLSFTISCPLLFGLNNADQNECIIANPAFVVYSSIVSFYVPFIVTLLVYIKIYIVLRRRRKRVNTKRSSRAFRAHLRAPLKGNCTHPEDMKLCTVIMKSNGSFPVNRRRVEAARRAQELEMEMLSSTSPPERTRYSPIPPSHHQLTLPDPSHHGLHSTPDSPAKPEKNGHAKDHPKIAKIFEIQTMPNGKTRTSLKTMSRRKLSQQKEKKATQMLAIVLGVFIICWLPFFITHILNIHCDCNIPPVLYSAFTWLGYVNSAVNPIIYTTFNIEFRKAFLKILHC
How it was run: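 HEK293 cells stably expressing human DRD2, pre-treated with PDE inhibitor Ro20-1724 (0.1 mM final) and compound 10 min at room temperature, then stimulated with NKH477 (200nM […]) for 30 min. cAMP read by HTRF (665/620 nm).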

[17] = molecular target: D(2) dopamine receptor (Homo sapiens) (UniProt P14416); assay: Dopamine D2 receptor (DRD2) small molecule antagonists, cell-based qHTS assay (AID 1963595; active = well fitted inhibition curve with a large enough effect in the signal ratio in the repeat runs, with a control signal flat; the % refers to the signal ratio)
How it was run: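 HTRF cAMP read-out at 665 and 620 nm emission (340 nm excitation). Antagonist mode: compounds were tested against 12 nM quinpirole in DRD2-HEK293 cells, with 200 nM NKH477 raising cAMP and 0.1 mM Ro20-1724 blocking its breakdown.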

[18] = molecular target: 5-hydroxytryptamine receptor 2A (Homo sapiens) (UniProt P28223); assay: 5-hydroxytryptamine receptor 2A (HTR2A) small molecule antagonists, cell-based qHTS assay (AID 1963586); note: nearly all actives have a fitted effect of over 45% in size
How it was run: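 CHO cells stably expressing human HTR2A were plated for 18 h at 37 C, then loaded with calcium dye for 1 h. Compounds were preincubated 5 min at room temperature before DOI (4 nM solution) was added. Kinetic fluorescence was read for 3 min.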

[19] = p53 small molecule agonists, cell-based qHTS assay (AID 1963582; active = well fitted activation curve with a large enough effect in the signal ratio in the repeat runs, not every such curve was filed as active; the % refers to the signal ratio)
How it was run: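 Measured: fluorescence from cleaved LiveBLAzer substrate. System: p53RE-bla cells, 16 h compound treatment at 37 C, 2 h substrate step at room temperature.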
% is set by controls: 0 for no effect and ±100 for the full control effect.

CCCCCCCCCCCCCCCCCCOCCO
inactive: activity change, negative = cytotoxicity [1] 1.01% [at 19 µM] | activity, positive = activation [2] -0.745% [at 19 µM] | activity change [3] 0.36% [at 11.8 µM, hits give high values] | activation [4] 1.36% [at 15.8 µM] | activation [5] 0.568% [at 11.8 µM] | activation [6] 0.0249% [at 13.6 µM] | activity change, negative = cytotoxicity [7] -1.11% [at 13.5 µM] | activity change, negative = cytotoxicity [8] 2.48% [at 13.5 µM] | activity change, negative = cytotoxicity [9] 16.5% [at 13.5 µM] | activation [10] -2.03% [at 15.9 µM] | activity, negative = inhibition [11] -0.0015% [at 12.6 µM] | activation [12] -0.156% [at 15.8 µM] | activation [13] 3.72% [at 19 µM] | activity change, negative = inhibition [14] 0.259% [at 18.9 µM] | activity change, negative = inhibition [15] -12.3% [at 19 µM] | activation [16] -2.91% [at 19 µM] | activity change, negative = inhibition [17] -0.251% [at 18.9 µM]

CC1=CC[C@H](C(C)C)C=C1
inactive: Potency [1] | Potency [2] | Potency [3] | outcome [4] | outcome [5] | Potency [6] | Potency [7] | Potency [8] | Potency [9] | Potency [18] | Potency [10] | Potency [11] | Potency [12] | Potency [13] | Potency [14] | Potency [15] | Potency [16] | Potency [17]

CCOC(=O)N1CCC(Nc2ccc(Cl)cc2N)CC1
inactive: Potency [1] | Potency [2] | Potency [3] | outcome [4] | outcome [5] | Potency [6] | Potency [7] | Potency [8] | Potency [9] | Potency [18] | Potency [10] | Potency [12] | Potency [15] | Potency [16] | Potency [17]

CCOC(=O)C(=O)c1csc(NC=O)n1
inactive: Potency [1] | Potency [2] | Potency [3] | outcome [4] | outcome [5] | Potency [6] | Potency [7] | Potency [8] | Potency [19] | Potency [18] | Potency [10] | Potency [11] | Potency [12] | Potency [13] | Potency [14] | Potency [15] | Potency [16] | Potency [17]

Cc1cccc(C)c1OCC(=O)N[C@@H](Cc1ccccc1)[C@@H](O)C[C@H](Cc1ccccc1)NC(=O)[C@H](C(C)C)N1CCCNC1=O
inactive: Potency [1] | Potency [2] | Potency [3] | outcome [4] | outcome [5] | Potency [6] | Potency [7] | Potency [8] | Potency [9] | Potency [18] | Potency [11] | Potency [12] | Potency [15] | Potency [16] | Potency [17]

Nc1nc(-c2ccccc2)c(Br)c(=O)[nH]1
inactive: Potency [1] | Potency [2] | Potency [3] | outcome [4] | outcome [5] | Potency [6] | Potency [7] | Potency [8] | Potency [18] | Potency [10] | Potency [11] | Potency [12] | Potency [13] | Potency [15] | Potency [16] | Potency [17]

O=C(C1CCCCC1)N1CC(=O)N2CCCc3ccccc3C2C1 (stereo unspecified)
inactive: Potency [1] | Potency [2] | Potency [3] | outcome [4] | outcome [5] | Potency [6] | Potency [7] | Potency [8] | Potency [9] | Potency [19] | Potency [18] | Potency [10] | Potency [11] | Potency [12] | Potency [15] | Potency [16] | Potency [17]
